# Assay results published in the antibiotic and cytotoxicity screens of Wong et al. (2023).
# In all, about 39,000 compounds went through this assay and about 3,300 (8.5%) were called active. Shown is part of a subset that was picked to be rich in actives.
# System: HepG2
# Assay: cytotoxicity call (relative viability < 0.9)
# Details: 10 µM
row,Structure (SMILES),cytotoxicity call
1,COCC(=O)N(C)C[C@@H]1Oc2cc(C#Cc3cccnc3)ccc2S(=O)(=O)N([C@H](C)CO)C[C@@H]1C,inactive
2,COCC(=O)Nc1ccc2c(c1)C(=O)N(C)C[C@H](OC)[C@H](C)CN(Cc1ccccc1OC)[C@H](C)CO2,inactive
3,COc1ccc(NC(=O)Nc2ccc3c(c2)C(=O)N([C@H](C)CO)C[C@H](C)[C@H](CN(C)C(=O)Nc2cccc4ccccc24)O3)cc1,inactive
4,CCC(=O)Nc1ccc(Cl)cc1,inactive
5,C[C@H](CO)N1C[C@H](C)[C@H](CN(C)S(=O)(=O)c2ccccc2)Oc2ccc(NC(=O)Nc3cccc4ccccc34)cc2C1=O,inactive
6,COc1ccc(NC(=O)N(C)C[C@H]2Oc3ccc(NC(=O)Cn4cnnn4)cc3CC(=O)N([C@@H](C)CO)C[C@@H]2C)cc1,inactive
7,C[C@@H]1CN([C@@H](C)CO)C(=O)c2cc(NS(=O)(=O)c3cccs3)ccc2O[C@@H]1CN(C)C(=O)Nc1cccc2ccccc12,inactive
8,COc1ccc(CN(C)C[C@H]2OCCCC[C@H](C)Oc3ccc(NC(=O)Nc4ccc(OC)cc4)cc3C(=O)N([C@@H](C)CO)C[C@H]2C)cc1,active
9,C[C@@H]1CN([C@@H](C)CO)C(=O)c2cc(NC(=O)CCC(F)(F)F)ccc2O[C@H]1CN(C)Cc1ccc(Oc2ccccc2)cc1,inactive
10,O=C(C[C@@H]1C=C[C@H](NC(=O)C2CCC2)[C@H](CO)O1)NCCCN1CCOCC1,inactive
11,CO[C@@H]1[C@H](O[P@@](=O)(S)OC[C@H]2O[C@@H](n3cnc4c(N)ncnc43)C[C@@H]2O)[C@@H](CO)O[C@H]1n1ccc(=O)[nH]c1=O,active
12,Cc1ccc(S(=O)(=O)Nc2ccc3c(c2)C(=O)N([C@H](C)CO)C[C@@H](C)[C@@H](CN(C)C(=O)c2ccccc2)OCCCC[C@@H](C)O3)cc1,inactive
13,COc1ccc(-c2cc(=O)c3c(OC)cc(OC)cc3o2)cc1,inactive
14,COc1ccc(S(=O)(=O)Nc2cccc3c2O[C@H](CN(C)S(=O)(=O)c2ccc(C)cc2)[C@H](C)CN([C@H](C)CO)C3=O)cc1,inactive
15,C[C@H]1CN([C@@H](C)CO)C(=O)c2cc(NC(=O)Nc3ccc(C(F)(F)F)cc3)ccc2O[C@H]1CN(C)Cc1ccc2c(c1)OCO2,active
16,CC(C)NC(=O)N(C)C[C@@H]1Oc2ccc(NC(=O)Cn3cnnn3)cc2C(=O)N([C@H](C)CO)C[C@@H]1C,inactive
17,C[C@@H]1CN([C@@H](C)CO)C(=O)c2cc(NC(=O)NC3CCCCC3)ccc2O[C@@H](C)CCCCO[C@@H]1CN(C)Cc1ccc2c(c1)OCO2,inactive
18,C[C@@H]1CN([C@H](C)CO)C(=O)c2cc(NC(=O)Nc3ccc(C(F)(F)F)cc3)ccc2O[C@@H](C)CCCCO[C@H]1CN(C)C(=O)c1ccccc1,inactive
19,C[C@@H]1CN([C@H](C)CO)C(=O)Cc2cc(NC(=O)Nc3ccc(C(F)(F)F)cc3)ccc2O[C@H]1CN(C)C(=O)Nc1ccccc1,inactive
20,O=C(COc1ccccc1)N1CCNC1=O,inactive
21,C[C@H](CO)N1C[C@H](C)[C@@H](CN(C)Cc2ccc(-c3ccccc3)cc2)Oc2ccc(NC(=O)CCC(F)(F)F)cc2C1=O,inactive

row,Structure (SMILES),cytotoxicity call
1,O=C(C[C@@H]1C[C@@H]2c3cc(NS(=O)(=O)c4ccc(F)cc4)ccc3O[C@@H]2[C@H](CO)O1)NCc1ccc(Oc2ccccc2)cc1,inactive
2,COC(=O)[C@@H](Cc1ccccc1)N[C@H](/C=C/C1CC1)[C@@H](O)CCn1cc(-c2ccc(C(=O)NO)s2)nn1,active
3,C[C@H]1CN([C@@H](C)CO)C(=O)c2c(c3ccccc3n2C)-c2ccccc2CO[C@@H]1CN(C)Cc1ccc(Cl)c(Cl)c1,inactive
4,Cc1ccc(S(=O)(=O)Nc2ccc3c(c2)C(=O)N([C@H](C)CO)C[C@@H](C)[C@H](CN(C)C(=O)Nc2cccc4ccccc24)OCCCC[C@@H](C)O3)cc1,active
5,C[C@@H]1CN([C@H](C)CO)C(=O)c2cccc(NS(C)(=O)=O)c2O[C@@H]1CN(C)S(=O)(=O)c1cccs1,inactive
6,C[C@@H]1CN([C@H](C)CO)C(=O)c2cccc(NC(=O)NC3CCCCC3)c2O[C@@H]1CN(C)Cc1ccc(Oc2ccccc2)cc1,inactive
7,Cc1noc(C)c1S(=O)(=O)N(C)C[C@H]1Oc2ccc(NS(C)(=O)=O)cc2C(=O)N([C@H](C)CO)C[C@H]1C,inactive
8,C[C@H]1CCCCO[C@@H](CN(C)S(=O)(=O)c2cn(C)cn2)[C@@H](C)CN([C@@H](C)CO)C(=O)c2cc(NC(=O)Nc3ccc(C(F)(F)F)cc3)ccc2O1,active
9,C[C@H]1CN([C@@H](C)CO)C(=O)Cc2cc(NC(=O)CCN3CCOCC3)ccc2O[C@H]1CN(C)Cc1ccc(C(=O)Nc2ccccc2N)cc1,inactive
10,C[C@@H]1CCCCO[C@@H](CN(C)C(=O)Cc2ccccc2)[C@@H](C)CN([C@@H](C)CO)C(=O)c2cc(NS(=O)(=O)c3ccc(Cl)cc3)ccc2O1,inactive
11,CCN(CC)CCOc1ccc(C(=C(Cl)c2ccccc2)c2ccccc2)cc1.O=C(O)CC(O)(CC(=O)O)C(=O)O,active
12,CC(C)(C)c1cc(NC(=O)Nc2ccc(Oc3ccnc4nc(O)cnc34)cc2F)n(-c2ccccc2)n1,inactive
13,O=C(NC1(c2ccccc2)CC1)c1c(CN2CCC(N3CCCCC3)CC2)c(-c2cccc(C(F)(F)F)c2)nc2cc(Br)ccc12,active
14,COCC(=O)NC1CCN(C2CCNCC2)CC1,inactive
15,Cc1ccc(-c2nc(Nc3cccc(Cl)c3)sc2C)cc1,inactive
16,C[C@@H]1CCCCO[C@@H](CN(C)C(=O)c2ccccc2)[C@H](C)CN([C@H](C)CO)C(=O)c2cc(NS(=O)(=O)c3ccc(Cl)cc3)ccc2O1,inactive
17,C[C@H]1CN([C@@H](C)CO)C(=O)Cc2cc(NC(=O)Nc3ccc(C(F)(F)F)cc3)ccc2O[C@@H]1CN(C)C(=O)Nc1cccc2ccccc12,inactive
18,C[C@@H]1CN([C@@H](C)CO)C(=O)c2cccc(NS(=O)(=O)c3ccccc3)c2O[C@@H]1CN(C)S(=O)(=O)c1cn(C)cn1,inactive
19,COc1ccc(NC(=O)N(C)C[C@H]2Oc3c(NC(=O)C4CCOCC4)cccc3C(=O)N([C@@H](C)CO)C[C@H]2C)cc1,inactive
20,C[C@@H]1CN([C@H](C)CO)C(=O)c2cc(NC(=O)CCCCCC(=O)Nc3ccccc3N)ccc2O[C@H]1CN(C)CC1CCCCC1,inactive
21,CS(=O)(=O)N1CCCn2c(nc(CNC(=O)CC3CC3)cc2=O)C1,inactive
